These results are taken from the supplement of paper PMC5407854, “Inhibitor of ppGalNAc-T3-mediated O-glycosylation blocks cancer cell invasiveness and lowers FGF23 levels” (eLife, 2017).

SMILES strings stand for the structures. The full ranking holds about 1,700 compounds; the median of “T2 sensor activation Q score (MG/GFP ratio z-score vs DMSO controls)” is about 0.3, and the highest 2% start at about 1.9. Only a selection was taken, and the highest values are over-represented in it overall.

For this assay, the system named is ppGalNAc-T2 sensor. The experiment in a line: T2 sensor activation Q score (MG/GFP ratio z-score vs DMSO controls) (SD units); higher = more sensor activation (inhibition of ppGalNAc-T2 glycosylation). Conditions: HEK293 sensor cells; 10 µM; 6 h. As to the method: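 Cells were treated with compound at 10 uM for 6 h, then MG/GFP ratio was read by flow cytometry (10,000 cells per well, duplicate wells). Q = (R - R_neg)/SD_neg relative to DMSO vehicle controls; the signal rises when the glycosyltransferase is inhibited.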
As for `CC(Cc1ccccc1)NC(N)=O` (stereo not given), the “T2 sensor activation Q score” value amounted to 1.8.

Turning to `Cc1ncc([N+](=O)[O-])n1CCOC(N)=O`, the “T2 sensor activation Q score” value was -0.85.

For the molecule `CCC(N)Cc1c[nH]c2ccccc12` (stereo not given), the “T2 sensor activation Q score” value amounted to 1.2.

As to `CN1CCC(c2c[nH]c3ccccc23)C1` (stereo not given), the “T2 sensor activation Q score” value turned out to be 0.5.

For the molecule `Cc1ccccc1-n1c(C=Cc2ccccn2)nc2ccccc2c1=O`, the “T2 sensor activation Q score” value was -1.

As to `CC12CCC3c4ccc(OC(=O)N(CCCl)CCCl)cc4CCC3C1CCC2O` (stereo not given), the “T2 sensor activation Q score” value was -0.35.

`CC12CCC3C(CCC4Cc5[nH]c6ccccc6c5CC43C)C1CCC2O` (stereo not given): the “T2 sensor activation Q score” value is 0.65.

Turning to `CN1CCN(c2ccc([N+](=O)[O-])c3no[n+]([O-])c23)CC1`, the “T2 sensor activation Q score” value amounted to 0.1.

For `CC12CCC3C(CC=C4CC(O)CCC43C)C1C/C(=C\N1CCCC1)C2=O` (stereo not given), the “T2 sensor activation Q score” value amounted to 0.15.

For `Cc1c(C(=O)c2ccccc2)c2ccccc2n1C`, the “T2 sensor activation Q score” value worked out at 1.75.

As to `COC[C@H]1OC(=O)c2coc3c2[C@@]1(C)C1=C(C3=O)[C@@H]2CCC(=O)[C@@]2(C)C[C@H]1OC(C)=O`, the “T2 sensor activation Q score” value is 2.1.

On to `Cn1cnc([N+](=O)[O-])c1N=C(N)N`, for which the “T2 sensor activation Q score” value was found to be 2.2.

With `CC1CC(C)OP(=O)(OCCC#N)O1` (stereo not given), the “T2 sensor activation Q score” value came to 0.35.

In the case of `COc1ccc2c(c1)C13CCN(C)C(C2)C1CCC1(C3)OCCO1` (stereo not given), the “T2 sensor activation Q score” value worked out at 2.

As to `C=CCN1CCC23c4c5ccc(O)c4OC2C(=O)CCC3(O)C1C5` (stereo not given), the “T2 sensor activation Q score” value is 2.2.

Turning to `Cc1c(CCN)ccc2c1[nH]c1ccccc12`, the “T2 sensor activation Q score” value is 0.7.

As for `O=C1N(c2nncs2)CCN1[N+](=O)[O-]`, the “T2 sensor activation Q score” value is 1.2.

Take `C=Cc1cc(OC)c2c(c1)c(=O)oc1c2cc(OC)c2c(O)ccc(C3OC(C)C(O)C(C)(O)C3O)c21` (stereo not given): the “T2 sensor activation Q score” value is -0.15.

`O=C1N[C@H]2[C@H](O)[C@H](O)[C@@H](O)[C@H](O)[C@@H]2c2cc3c(c(O)c21)OCO3`: the “T2 sensor activation Q score” value amounted to 2.6.

For `CC(C)CC(NC=O)C(=O)O.COc1cc2c(cc1OC)C13CCN4CC5=CCOC6CC(=O)N2C1C6C5CC43` (stereo not given), the “T2 sensor activation Q score” value was 1.3.

On to `O=C1C[C@@H]2OCC=C3C[N+]4([O-])CC[C@]56c7ccccc7N1[C@H]5[C@H]2[C@H]3C[C@@H]64` (stereo not given in full), for which the “T2 sensor activation Q score” value turned out to be 1.95.

As to `COc1ccc(CCNC2(C#N)CCCCC2)cc1OC`, the “T2 sensor activation Q score” value is -0.65.

With `O=C1/C(=C\c2ccccc2)C2OCC=C3CN4CCC56c7ccccc7N1C5C2C3CC46` (stereo not given), the “T2 sensor activation Q score” value was found to be 0.15.

Consider `NN=C1C(Cl)=C(Cl)C(Cl)=C1Cl`, for which the “T2 sensor activation Q score” value was -0.35.

As to `OCC1CN1C1CCCCC1` (stereo not given), the “T2 sensor activation Q score” value amounted to 2.1.

Consider `Cn1cnc([N+](=O)[O-])c1Sc1n[nH]c(N)n1`, for which the “T2 sensor activation Q score” value stood at 1.8.

For the molecule `CCC(C)c1cnc(CC(C)C)c(=O)n1O` (stereo not given), the “T2 sensor activation Q score” value is -0.75.

`O=P(Oc1ccccc1)(Oc1ccccc1)c1ccccc1`: the “T2 sensor activation Q score” value is -3.1.

In the case of `COc1cc2c(cc1O)C[C@H]1c3c(cc(O)c(OC)c3-2)CCN1C`, the “T2 sensor activation Q score” value was 0.75.

With `COc1ccc2c(c1O)[C@]13CCN(C)[C@H](C2)[C@@H]1CCC(=O)C3`, the “T2 sensor activation Q score” value is -0.1.

For the molecule `O=C1CCC2(O)[C@@H]3Cc4ccc(O)c5c4[C@]2(CCN3Cc2ccoc2)C1O5` (stereo not given in full), the “T2 sensor activation Q score” value is 0.3.

As for `c1cc(C2N3CCCN2CC3)ccn1` (stereo not given), the “T2 sensor activation Q score” value amounted to -0.3.

In the case of `CCCC(=O)N(C)C1=Nc2ccc(Cl)cc2C(c2ccccc2)=[N+]([O-])C1`, the “T2 sensor activation Q score” value was 0.

In the case of `CN1CCN(c2nc(N)c(Br)c(Cl)n2)CC1`, the “T2 sensor activation Q score” value is 0.8.

For the molecule `NCCCNCCSP(=O)(O)O`, the “T2 sensor activation Q score” value was determined as -0.45.
